# Measurements taken from PubChem BioAssay AID1159580 (chemical genetic matrix, 2015).
# In all, about 5,500 compounds went through this assay and about 2,000 (36%) were called active. Inconclusive results (about 18%) are left out. This is one part of the list. A number with no mark means an inactive call. Rule as the data show it: active = normalized growth mostly below about 0.91 (no sharp cut-off); inconclusive = no clear call, values can overlap the other calls; inactive = mostly above about 0.92.
# Assay: chemical genetic growth profiling, strain panel (AID 1159580);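 also: tested at 20 µM; growth read once vehicle control cultures reached saturation at 30 °C; 1 = growth at the plate median or of vehicle wells; lower values mean less growth of the strain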
# Details: S. cerevisiae deletion strains, growth OD
# [1] = locus YBR021W, strain FUR4, hits give low values
# [2] = locus YBR229C, strain ROT2, hits give low values
# [3] = locus YCL029C, strain bik1, hits give low values
# [4] = locus YDL035C, strain GPR1, hits give low values
# [5] = locus YDL074C, strain BRE1, hits give low values
# [6] = locus YDL101C, strain DUN1, hits give low values
# [7] = locus YDL185W, strain tfp1, hits give low values
# [8] = locus YDL192W, strain arf1, hits give low values
# [9] = locus YDR101C, strain arx1, hits give low values
# [10] = locus YDR162C, strain NBP2, hits give low values
# [11] = locus YDR318W, strain mcm21, hits give low values
# [12] = locus YDR388W, hits give low values
# [13] = locus YDR502C, strain sam2, hits give low values
# [14] = locus YEL061C, strain CIN8, hits give low values
# [15] = locus YER110C, hits give low values
# [16] = locus YER155C, strain BEM2, hits give low values
# [17] = locus YER167W, strain BCK2, hits give low values
# [18] = locus YGL078C, strain dbp3, hits give low values
# [19] = locus YGL086W, strain mad1, hits give low values
# [20] = locus YGL248W, strain PDE1, hits give low values
# [21] = locus YGR135W, strain pre9, hits give low values
# [22] = locus YGR252W, strain gcn5, hits give low values
# [23] = locus YHR030C, strain SLT2, hits give low values
# [24] = locus YHR079C, strain IRE1 (second series), hits give low values
# [25] = locus YHR094C, strain hxt1, hits give low values
# [26] = locus YHR129C, strain ARP1, hits give low values
# [27] = locus YHR200W, strain rpn10, hits give low values
# [28] = locus YIL066C, strain RNR3, hits give low values
# [29] = locus YIL073C, strain SPO22, hits give low values
# [30] = locus YIL125W, strain kgd1, hits give low values
# [31] = locus YIR030C, strain dcg1, hits give low values
# [32] = locus YJL095W, strain BCK1, hits give low values
# [33] = locus YJL134W, strain LCB3, hits give low values
# [34] = locus YJL168C, strain set2, hits give low values
# [35] = locus YJL187C, strain SWE1 (second series), hits give low values
# [36] = locus YJR043C, strain POL32, hits give low values
# [37] = locus YKL009W, strain mrt4, hits give low values
# [38] = locus YKL068W, hits give low values
# [39] = locus YKL085W, strain MDH1 (second series), hits give low values
# [40] = locus YKL085W, strain MDH1, hits give low values
# [41] = locus YKL190W, strain CNB1, hits give low values
# [42] = locus YKR001C, strain vps1, hits give low values
# [43] = locus YLR039C, strain RIC1, hits give low values
# [44] = locus YLR058C, strain SHM2, hits give low values
# [45] = locus YLR102C, strain apc9, hits give low values
# [46] = locus YLR262C, strain YPT6, hits give low values
# [47] = locus YLR268W, strain sec22, hits give low values
# [48] = locus YLR330W, strain CHS5, hits give low values
# [49] = locus YLR342W, strain FKS1 (second series), hits give low values
# [50] = locus YLR371W, strain rom2, hits give low values
# [51] = locus YLR418C, strain cdc73, hits give low values
# [52] = locus YML016C, strain PPZ1, hits give low values
# [53] = locus YML032C, strain rad52, hits give low values
# [54] = locus YML124C, strain tub3, hits give low values
# [55] = locus YMR078C, strain ctf18, hits give low values
# [56] = locus YMR223W, strain ubp8, hits give low values
# [57] = locus YMR307W, strain GAS1, hits give low values
# [58] = locus YNL067W, strain RPL9B, hits give low values
# [59] = locus YNL153C, strain GIM3, hits give low values
# [60] = locus YNL233W, strain BNI4, hits give low values
# [61] = locus YNL250W, strain rad50, hits give low values
# [62] = locus YNL271C, strain bni1, hits give low values
# [63] = locus YNL298W, strain CLA4, hits give low values
# [64] = locus YNL307C, strain MCK1, hits give low values
# [65] = locus YNL322C, strain KRE1, hits give low values
# [66] = locus YNR052C, strain pop2, hits give low values
# [67] = locus YOL147C, strain pex11, hits give low values
# [68] = locus YOR061W, strain CKA2, hits give low values
# [69] = locus YOR069W, strain VPS5, hits give low values
# [70] = locus YOR136W, strain idh2, hits give low values
# [71] = locus YOR144C, strain elg1, hits give low values
# [72] = locus YOR184W, strain ser1, hits give low values
# [73] = locus YOR316C, strain cot1, hits give low values
# [74] = locus YPL055C, strain LGE1, hits give low values
# [75] = locus YPR119W, strain clb2, hits give low values
# [76] = locus YPR141C, strain kar3, hits give low values
# [77] = locus YPR163C, strain tif3, hits give low values
# [78] = locus YPR167C, strain met16, hits give low values
# [79] = strain wtn01, hits give low values
# [80] = locus YAL013W, strain DEP1, hits give low values
# [81] = locus YDR150W, strain NUM1, hits give low values
# [82] = locus YGR078C, strain PAC10, hits give low values
smiles,measurement,setting,value
O=C1c2ccc(O)cc2O[C@H](c2cc(O)c(O)c(O)c2)[C@H]1O,normalized growth,[1],1
same,normalized growth,[2],0.992
same,normalized growth,[3],1.02
same,normalized growth,[4],1
same,normalized growth,[5],0.939
same,normalized growth,[6],0.93
same,normalized growth,[7],0.999
same,normalized growth,[8],1.01
same,normalized growth,[9],1
same,normalized growth,[10],1.03
same,normalized growth,[11],1
same,normalized growth,[12],1.01
same,normalized growth,[13],1.02
same,normalized growth,[14],0.999
same,normalized growth,[15],1.02
same,normalized growth,[16],1.04
same,normalized growth,[17],1.04
same,normalized growth,[18],1.01
same,normalized growth,[19],1.01
same,normalized growth,[20],1
same,normalized growth,[21],1.01
same,normalized growth,[22],0.972
same,normalized growth,[23],1.01
same,normalized growth,[24],1.02
same,normalized growth,[25],1.02
same,normalized growth,[26],0.997
same,normalized growth,[27],0.982
same,normalized growth,[28],0.99
same,normalized growth,[29],1.07
same,normalized growth,[30],1
same,normalized growth,[31],1.03
same,normalized growth,[32],0.884
same,normalized growth,[33],1.01
same,normalized growth,[34],1
same,normalized growth,[35],0.853 (active)
same,normalized growth,[36],0.998
same,normalized growth,"locus YJR075W, strain HOC1, hits give low values",1.04
same,normalized growth,[37],1.06
same,normalized growth,[38],1.02
same,normalized growth,[39],1.01
same,normalized growth,[40],1.01
same,normalized growth,[41],1.01
same,normalized growth,[42],1
same,normalized growth,[43],1.04
same,normalized growth,[44],0.92
same,normalized growth,[45],1.01
same,normalized growth,[46],1.06
same,normalized growth,[47],1.01
same,normalized growth,[48],1.03
same,normalized growth,[49],0.95
same,normalized growth,[50],0.992
same,normalized growth,[51],1.01
same,normalized growth,[52],0.987
same,normalized growth,[53],1.06
same,normalized growth,[54],1.02
same,normalized growth,[55],1.03
same,normalized growth,[56],1.03
same,normalized growth,[57],1.02
same,normalized growth,[58],1.01
same,normalized growth,[59],0.947
same,normalized growth,[60],1.02
same,normalized growth,[61],1.01
same,normalized growth,[62],1.01
same,normalized growth,[63],0.996
same,normalized growth,[64],1
same,normalized growth,[65],1.01
same,normalized growth,[66],0.967
same,normalized growth,"locus YOL012C, strain htz1",0.815
same,normalized growth,[67],1.01
same,normalized growth,[68],1
same,normalized growth,[69],1.01
same,normalized growth,[70],1.05
same,normalized growth,[71],1.02
same,normalized growth,[72],1.02
same,normalized growth,[73],1.01
same,normalized growth,[74],1.02
same,normalized growth,[75],1
same,normalized growth,[76],1.01
same,normalized growth,[77],1.01
same,normalized growth,[78],1.03
same,normalized growth,[79],1.01
Oc1cc(O)c2c(c1)OC(c1ccc(O)c(O)c1)C(O)C2 (stereo not drawn),normalized growth,[80],1
same,normalized growth,"locus YAL040C, strain CLN3, hits give low values",1.01
same,normalized growth,"locus YCL061C, strain MRC1 (second series), hits give low values",1
same,normalized growth,[81],1.01
same,normalized growth,"locus YER002W, strain NOP16, hits give low values",1.03
same,normalized growth,[82],1.01
same,normalized growth,"locus YMR263W, strain SAP30, hits give low values",1
same,normalized growth,[59],1.03
same,normalized growth,"locus YNL175C, strain NOP13, hits give low values",1.02
same,normalized growth,"locus YNL197C, strain WHI3, hits give low values",1.01
same,normalized growth,"locus YNL224C, strain SQS1, hits give low values",1.01
same,normalized growth,"locus YOR083W, strain WHI5 (second series), hits give low values",1.02
Oc1cc(O)c2c(c1)OC(c1cc(O)c(O)c(O)c1)C(O)C2c1c(O)cc(O)c2c1OC(c1cc(O)c(O)c(O)c1)C(O)C2c1c(O)cc(O)c2c1OC(c1cc(O)c(O)c(O)c1)C(O)C2 (stereo not drawn),normalized growth,[80],0.977
same,normalized growth,[1],1.02
same,normalized growth,[2],0.992
same,normalized growth,[3],0.999
same,normalized growth,[4],0.889
same,normalized growth,[5],0.846
same,normalized growth,[6],0.913
same,normalized growth,"locus YDL134C, strain PPH21, hits give low values",0.937
same,normalized growth,[7],0.973
same,normalized growth,[8],0.948
same,normalized growth,[9],1.03
same,normalized growth,[81],0.964
same,normalized growth,[10],0.84
same,normalized growth,[11],0.973
same,normalized growth,[12],1
same,normalized growth,[13],0.979
same,normalized growth,[14],0.933
same,normalized growth,[15],1.02
same,normalized growth,[16],1.02
same,normalized growth,[17],1.02
same,normalized growth,[18],1.02
same,normalized growth,[19],0.964
same,normalized growth,[20],0.911
same,normalized growth,[82],0.918
same,normalized growth,[21],0.912
same,normalized growth,"locus YGR229C, strain SMI1, hits give low values",0.747 (active)
same,normalized growth,[22],0.963
same,normalized growth,[23],0.972
same,normalized growth,[24],1.04
same,normalized growth,[25],1.02
same,normalized growth,[26],0.915 (active)
same,normalized growth,[27],0.98
same,normalized growth,[28],0.919
same,normalized growth,[29],0.9
same,normalized growth,[30],1.02
same,normalized growth,[31],1
same,normalized growth,[32],0.845
same,normalized growth,[33],0.99
same,normalized growth,[34],1
same,normalized growth,[35],0.775 (active)
same,normalized growth,[36],0.857
same,normalized growth,[37],1.15 [resistant] (active)
same,normalized growth,[38],1.02
same,normalized growth,[39],1.01
same,normalized growth,[40],1.01
same,normalized growth,[41],0.961
same,normalized growth,[42],0.982
same,normalized growth,[43],0.836
same,normalized growth,[44],0.835 (active)
same,normalized growth,[45],1.02
same,normalized growth,[46],0.935
same,normalized growth,[47],0.96
same,normalized growth,[48],1
same,normalized growth,[49],0.919
same,normalized growth,[50],0.91
same,normalized growth,[51],0.92
same,normalized growth,[52],0.94
same,normalized growth,[53],1
same,normalized growth,[54],1.01
same,normalized growth,[55],1.01
same,normalized growth,[56],0.947
same,normalized growth,[57],0.928
same,normalized growth,[58],0.917
same,normalized growth,[60],0.945
same,normalized growth,[61],1
same,normalized growth,[62],0.989
same,normalized growth,[63],1.01
same,normalized growth,[64],1.02
same,normalized growth,[65],0.916 (active)
same,normalized growth,[66],0.952
same,normalized growth,"locus YOL012C, strain htz1",0.566
same,normalized growth,[67],1.01
same,normalized growth,[68],0.931
same,normalized growth,[69],0.976
same,normalized growth,[70],1.02
same,normalized growth,[71],1
same,normalized growth,[72],0.968
same,normalized growth,[73],1.01
same,normalized growth,[74],0.886
same,normalized growth,"locus YPL241C, strain CIN2, hits give low values",0.974
same,normalized growth,[75],1.02
same,normalized growth,[76],1
same,normalized growth,[77],1.01
same,normalized growth,[78],0.982
same,normalized growth,[79],1.01
